These results are taken from PubChem BioAssay (NCI).

Molecules are shown by their SMILES. About 83,000 compounds went through this panel and 20% of them were active in at least one assay; those are over-represented in the sample as a whole.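 Values shown are percent growth following 48 h exposure of cells in 96-well plates to a single concentration of compound; below 10 was considered active.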 A number with no mark means an inactive call.

This assay concerns A498 renal. The experiment in a line: NCI-60 one-dose screen, 48 h (100 = growth as untreated, 0 = no growth, -100 = all killed). Particulars: 10 µM.
Regarding `COc1cc2c3c(n(CCCNC(C)C)c(=O)c2cc1OC)-c1nc2c(cc1C3=O)OCO2`, the growth is 81.9%.
As to `COc1ccc2cc([C@H](C)C(=O)NCc3ccccc3)ccc2c1`, the growth was 63.1%.
Take `O=C(Cn1nc(-c2ccccc2)ccc1=O)NNC(=S)NC1CCCCC1`: the growth is 121%.
As to `CN1CCCN(Cc2ccc(C(=O)Nc3cccc(Nc4ccc5cc(O)ccc5n4)c3)cc2C(F)(F)F)CC1`, the growth was 139%.
On to `O=C1Nc2cc(Cl)ccc2/C1=C/c1cccc(OCc2ccccc2)c1`, for which the growth is 49.9%.
`C/C(=C\CC/C=C(\C)CC/C=C(\C)CC[C@@H](O)C(C)(C)O)CC/C=C(\C)CC[C@@H](O)C(C)(C)O`: the growth was 73.6%.
Take `O=C(c1ccc([N+](=O)[O-])c([N+](=O)[O-])c1O)n1[nH]c(=O)c2ccccc2c1=O`: the growth is 133%.
For `O=C(O)CCCCCCCCCCN1C(=O)/C(=C/c2cnc(-c3ccc(Cl)cc3)s2)SC1=S` the value was 83.2%; for `O=C1Nc2ccc(F)cc2/C1=C/c1cccc(OCc2ccccc2)c1`, 80.2%.
With `COc1ccc(-c2nc(S(=O)(=O)c3ccccc3)c(S(C)(=O)=O)o2)cc1`, the growth is 113%.
As to `COc1ccc(C(=O)NC(=S)N2CCN(c3ncnc4c3cnn4-c3ccccc3)CC2)cc1`, the growth is 115%.
In the case of `C=CC(=O)Nc1nc(-c2cccc(NS(=O)(=O)c3cccc4c(N(C)C)cccc34)c2)cs1`, the growth is 25.7%.
Consider `Cc1cc(=O)oc2cc(OCCCCOc3ccc(/C=C/C(=O)Nc4cccc(Cl)c4)cc3)ccc12`, for which the growth was 80.7%.
